TDP1 inh – inhibitors of human tyrosyl-DNA phosphodiesterase TDP1; Q9NUW8; recombinant TDP1, AlphaScreen DNA substrate cleavage; Potency, µM (series often up to 130 µM), for the others: top-dose activity change, negative = inhibition, hits mostly inhibitors; 0.28% of 350,000 active; AID 485290; note: potency is the fitted concentration of half-maximal effect; % is set by controls: 0 for no effect and ±100 for the full control effect; nearly all actives have a fitted effect of over 40% in size
Target sequence (Q9NUW8 whole entry, looked up): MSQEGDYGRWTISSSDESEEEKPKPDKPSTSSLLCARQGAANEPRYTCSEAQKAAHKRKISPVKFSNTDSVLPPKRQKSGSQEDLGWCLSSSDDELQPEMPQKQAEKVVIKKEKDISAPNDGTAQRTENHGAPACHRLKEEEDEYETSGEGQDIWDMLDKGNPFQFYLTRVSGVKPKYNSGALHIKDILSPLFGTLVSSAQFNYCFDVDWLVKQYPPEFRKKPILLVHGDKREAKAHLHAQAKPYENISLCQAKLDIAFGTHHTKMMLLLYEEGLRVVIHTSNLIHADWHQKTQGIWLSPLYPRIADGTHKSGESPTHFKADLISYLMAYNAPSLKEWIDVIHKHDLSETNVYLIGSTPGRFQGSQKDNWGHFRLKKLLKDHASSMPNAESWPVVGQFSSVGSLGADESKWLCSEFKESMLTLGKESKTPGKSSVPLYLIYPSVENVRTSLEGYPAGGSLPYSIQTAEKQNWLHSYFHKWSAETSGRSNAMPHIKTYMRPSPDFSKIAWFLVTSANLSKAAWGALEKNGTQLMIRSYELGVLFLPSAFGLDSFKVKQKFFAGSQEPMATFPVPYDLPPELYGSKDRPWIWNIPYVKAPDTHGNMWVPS
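Signal: AlphaScreen proximity between streptavidin donor and anti-FITC acceptor beads on intact substrate. Reaction: Tdp1 1 nM, substrate 15 nM final, 5 min RT after 15 min compound preincubation.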
HepG2 viability – counter-screen for TGF-b inhibitors: cytotoxicity in HepG2 cells | HepG2 CAGA-GFP viability, ATP luminescence, 18 h | Potency, µM (highest dose often 46.1 µM), for the others: top-dose activity change, negative = cytotoxicity, actives largely listed as cytotoxic | 0.76% of 410,000 active | AID 588856; note: potency is the fitted concentration of half-maximal effect
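CellTiter-Glo luminescence gave cytotoxicity after 18 hours at 37 degrees C. The cells were HepG2 CAGA-GFP in 1% FBS DMEM, stimulated with 500 pg/mL TGF-beta after compound addition. %Activity was normalised to no-cell wells (complete cell-killing) and DMSO (no toxicity), and curves were fitted and classified.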
TDP1 cell CPT – growth inhibition of DT40 Tdp1-/-;hTDP1 cells with camptothecin (screen for TDP1 inhibitors) | chicken DT40 Tdp1-/-;hTDP1 cells + 20 nM CPT, ATP luminescence, 48 h | Potency, µM (doses to about 46.2 µM), for inactives: at the top dose activity change, negative = growth inhibition, usual class: inhibitors | 12% of 420,000 active | AID 686979; note: potency is the fitted concentration of half-maximal effect; % is set by controls: 0 for no effect and ±100 for the full control effect; nearly all actives have a fitted effect of over 55% in size
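Chicken DT40 Tdp1-/- cells complemented with human TDP1, 400 cells/well, exposed to compounds plus 20 nM camptothecin for at least 48 h at 37 C; viability read as ATP content by CellTiter-Glo luminescence.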
DT40 TDP1 no CPT – qHTS for Inhibitors of human tyrosyl-DNA phosphodiesterase 1 (TDP1): qHTS in cells in absence of CPT; DT40 Tdp1-/- hTDP1 cells, no CPT, ATP luminescence, 48 h; Potency, µM (titrated, usually from 46.2 µM), without a hit: at the highest dose activity change, negative = growth inhibition, usual class: inhibitors; 15% of 420,000 active; AID 686978, 2013; note: potency is the fitted concentration of half-maximal effect; % is set by controls: 0 for no effect and ±100 for the full control effect; nearly all actives have a fitted effect of over 55% in size
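Luminescent ATP content (CellTiter-Glo) served as the growth readout. Knockout chicken DT40 cells expressing human TDP1 were exposed to compounds without camptothecin for a minimum 48 hr at 37 °C.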
IL-1B inflam inh – inflammasome signaling inhibition, IL-1 beta readout | THP-1 LPS/ATP IL-1B secretion, AlphaLISA, 16 h; active compounds read low | activity change, % at 57.5 µM | 4.7% of 360,000 active; in the data active = activity change below about -50%; inconclusive = mostly about -30% to -49%; note: % is set by controls: 0 for no effect and ±100 for the full control effect
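THP-1 cells pretreated 1 hr with compounds (up to 57.5 uM final), then stimulated with LPS (250 ng/mL final) plus ATP (1.25 mM final); secreted IL-1B measured by AlphaLISA after 16 hr, decreased signal indicating inhibition.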
TGFb inhibitor – TGF-b pathway inhibition | HepG2 CAGA-GFP TGF-b/SMAD3 reporter, GFP fluorescence, 18 h; TGF-beta stimulated, 500 pg/mL final | Potency, µM (top dose mostly 46.1 µM), without a hit: at the top dose activity, negative = inhibition, usual class: inhibitors | 1.2% of 410,000 active | AID 588855; note: potency is the fitted concentration of half-maximal effect; % is set by controls: 0 for no effect and ±100 for the full control effect; nearly all actives have a fitted effect of over 65% in size
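Inhibition of TGF-beta-driven CAGA-GFP reporter expression in HEPG2 cells is measured by cellular GFP fluorescence after 18 h stimulation with 500 pg/mL recombinant TGF-beta in 1% FBS medium at 37 degrees C.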
An asterisk follows results filed as active; i = inactive; ? = inconclusive; . = not tested or not shown; [ ] = another dose, or the depositor's remark. Hits are enriched below; roughly 18% of the tested compounds scored in any of these assays. Unless noted, calls come from the whole dose curve; as a rule, active = well fitted curve in the direction sought with a large enough effect; inconclusive = small, poorly fitted or top-dose-only effect, or another doubt; inactive = no such curve, though single readings can be large; an effect the other way counts as inactive or inconclusive.

SMILES	TDP1 inh	HepG2 viability	TDP1 cell CPT	DT40 TDP1 no CPT	IL-1B inflam inh	TGFb inhibitor
CCOc1ccc(N(CC(=O)Nc2cccc(Cl)c2)S(=O)(=O)c2c(C)noc2C)cc1	-1%	-12%	13µM*	12µM*	-17	?
CCC/C(O)=C1\C(=O)CC(c2ccccc2)CC1=NCCc1c(C)[nH]c2ccccc12 (configuration not stated)	-4%	-23%	?	?	?	-13%
COc1cc(NC(=O)CC2C(=O)N(c3cccc(C)c3)C(=O)N2Cc2ccc(F)cc2)cc(OC)c1 (configuration not stated)	8%	-24%	?	21µM*	.	?
Oc1ccc(Nc2nc(-c3ccc(O)cc3)cs2)cc1	13%	-13%	11µM*	5µM*	?	20%
O=C(NCc1ccc(Cl)cc1Cl)Nc1nc([C@@H]2O[C@H](CO)[C@@H](O)[C@H](O)[C@H]2O)cs1	.	16%	1%	-1%	24	24%
COc1ccc(N(CC(=O)NCCSCc2ccco2)S(=O)(=O)c2ccccc2)cc1OC	4%	17%	?	?	-14	-3%
CC(=O)c1c(C)[nH]c(C(=O)OCC(=O)NCCc2ccc(F)cc2)c1C	2%	-25%	?	23µM*	48	-10%
CC(=O)Nc1ccc(-c2ccnc3c2CC(C)(C(=O)Nc2cccc(OC(F)(F)F)c2)O3)cc1 (configuration not stated)	.	-88%	?	16µM*	-17	?
CC(=O)N1CCN(c2ccc(NC(=O)C(c3ccccc3)c3ccccc3)cc2)CC1	.	-15%	-26%	-22%	-58*	2%
CCOC(=O)C1C(=O)NC(c2ccccc2)=NC1c1ccc(F)cc1 (configuration not stated)	3%	-10%	12%	3%	29	-3%
CCN1CCN(c2ncc(C(=O)Nc3ccccc3C(=O)OC)c3ccccc23)CC1	4%	-31%	23µM*	16µM*	?	1%
Nc1nc(N)c2c(OCc3ccc(C(F)(F)F)cc3)cccc2n1	.	-58%	5µM*	3.2µM*	.	?
CCN1C(=O)C(Cc2nc3ccccc3c(=O)n2-c2cccc(C)c2)c2ccccc21 (configuration not stated)	7%	-3%	?	?	.	1%
C[C@@H](C(=O)N[C@@H](Cc1c[nH]c2ccccc12)C(=O)O)n1nnc2ccccc2c1=O	.	-5%	?	-29%	8	3%
O=C(CNC(=O)c1ccco1)N/N=C/c1cc(Br)ccc1O	-8%	-28%	2.9µM*	5.8µM*	124	-3%
O=C(Nc1cccc(Cl)c1)N(Cc1nc2ccccc2c(=O)[nH]1)C1CCCC1	6%	-27%	-27%	?	0	-19%
COc1ccc(OC)c(NC(=O)CN(C)CC(=O)Nc2ccccc2Br)c1	1%	5%	-5%	?	13	1%
COc1ccc(OC)c(CN2CCN(C(=O)CCC(=O)c3cccs3)CC2)c1	.	-25%	?	-3%	9	?
CN1C(=O)[C@H]2[C@@H](c3ccc(C(F)(F)F)cc3)N[C@]3(CCCN(Cc4cccn4C)C3=O)[C@H]2C1=O	.	0%	23µM*	16µM*	-19	-27%
CC(=O)Nc1ccc(S(=O)(=O)N2CCN=C2SCc2cccc(C)c2)cc1	3%[56.1 µM]	13%	?	?	i	10%
COc1cccc2cc(-c3nnc(-c4ccccc4)o3)c(=O)oc12	1%	-12%	1%	-17%	?	0%
CNc1ccc(N=Nc2cccc3ncccc23)cc1	.	-59%	?	?	-54*	?
Cc1nc2cccnc2n1C1CCN(C(=O)Nc2ccc(Cl)cc2)CC1	6%	-22%	?	?	.	-2%
COc1cc2nc(CN3CCN(S(=O)(=O)c4ccccc4[N+](=O)[O-])CC3)[nH]c(=O)c2cc1OC	.	-34%	?	?	?	?
CC(=O)c1cccc(NC(=O)NCCc2c[nH]c3ccccc23)c1	4%	-57%	-14%	?	-8	0%
SMILES	TDP1 inh	HepG2 viability	TDP1 cell CPT	DT40 TDP1 no CPT	IL-1B inflam inh	TGFb inhibitor
O=C(Cc1ccc(Cl)cc1)Nc1cccc(S(=O)(=O)N2CCCCC2)c1	-3%	-29%	?	21µM*	-12	?
CCOC(=O)C1CCN(C(=O)CCc2c(C)nc3cc(-c4ccccc4)nn3c2C)CC1	1%	9%	?	-28%	2	-1%
COc1ccc2cc(/C=N/NC(=O)c3ccc(CN(c4cccc(Cl)c4Cl)S(C)(=O)=O)cc3)c(Cl)nc2c1	3%	8%	18µM*	15µM*	14	?
Cc1ccc(C)c(N2CCN(C(=O)c3csc(C)c3C)CC2)c1	4%	1%	?	?	-10	0%
Cc1cccc2c1-c1sc(C(=O)NCc3ccccc3Cl)cc1CO2	.	22%	16µM*	26µM*	.	-5%
COc1cc2c(NC3CCN(C)CC3)nc(N3CCCCC3)nc2cc1OCCCN(C)C	.	-78%	4µM*	10µM*	.	10µM*
N#Cc1ccc(C(C(=O)NC2CCCCC2)n2c(=O)c(-c3ccco3)nc3ccccc32)cc1 (configuration not stated)	.	.	15µM*	16µM*	?	.
CCc1nc(NCc2ccccn2)c2oc3ccccc3c2n1	6%	-24%	15µM*	15µM*	-68*	-14%
Cn1c(SCC(=O)NCc2ccco2)nnc1-c1ccccc1	5%	-17%	0%	-13%	-10	2%
COc1cc(C(C)=O)ccc1Oc1ncnc2c1cnn2-c1ccccc1	3%	-1%	?	?	-2	-1%
CCOc1ccc(Cl)cc1CNCCCSc1nnnn1C	5%	4%	-26%	-29%	.	11%
Cc1cc(N/N=C/c2ccc(O)cc2)nc(NS(=O)(=O)c2ccccc2)n1	16µM*	3%	10%	?	-1	2%
CCCCN(C)CCNC(=O)Cn1ncc2c3ccccc3n(CCC)c2c1=O	-1%	-37%	23µM*	?	.	?
C[C@]12c3[nH]c4ccccc4c3CCN1C(=O)C(CC(=O)NCCN1CCOCC1)C[C@@H]2C(=O)N1CCCCC1 (some centres not stated)	1%	-8%	-6%	-4%	18	9%

Bioassay records deposited in PubChem BioAssay by National Center for Advancing Translational Sciences (NCATS).
